Reference: the supplement of paper PMC6555819

Key:
Assay in all cases: PBM binding z-score (relative to random genomic background probes); higher = stronger binding; sequences stand for … in GC…GCGATTGACAGCGTAGAATGAAGG
[1] = system: FXR:RXRa (NR concentration 270 nM, RXRa partner concentration 90 nM)
Outline: (§1)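 Scanned fluorescence from custom Agilent 4×180K protein-binding microarrays was regression-normalized. Binding z-scores use random background probes as reference. Ligand-free nuclear receptor dimers were incubated on the arrays for 1 h and detected with antibodies against each partner (one per run).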

[2] = system: LXRa:RXRa (NR concentration 270 nM, RXRa partner concentration 90 nM)
Outline: as §1

[3] = system: LXRa homodimer (NR concentration 270 nM)
Outline: as §1

[4] = system: LXRb:RXRa (NR concentration 270 nM, RXRa partner concentration 90 nM)
Outline: as §1

[5] = system: LXRb homodimer (NR concentration 270 nM)
Outline: as §1

[6] = system: PPARa:RXRa (NR concentration 270 nM, RXRa partner concentration 90 nM)
Outline: as §1

[7] = system: PPARg:RXRa (NR concentration 180 nM, RXRa partner concentration 90 nM)
Outline: as §1

[8] = system: PPARg:RXRa 270nM:90nM, anti-RXR (NR concentration 270 nM, RXRa partner concentration 90 nM)
Outline: as §1

[9] = system: PPARg:RXRa 30nM:10nM, anti-RXR (NR concentration 30 nM, RXRa partner concentration 10 nM)
Outline: as §1

[10] = system: PPARg:RXRa 90nM:30nM, anti-RXR (NR concentration 90 nM, RXRa partner concentration 30 nM)
Outline: as §1

[11] = system: PPARg:RXRa DBDmut IVT, anti-RXR (DBD mutation: RXRa K156A/R161A, NR concentration 270 nM, RXRa partner concentration 90 nM)
Outline: as §1

[12] = system: PPARg:RXRa IVT, anti-PPARg (NR concentration 270 nM, RXRa partner concentration 90 nM)
Outline: as §1

[13] = system: PPARg DBDmut:RXRa IVT, anti-PPARg (DBD mutation: PPARg1 K132A/R137A, NR concentration 270 nM, RXRa partner concentration 90 nM)
Outline: as §1

[14] = system: PPARg DBDmut IVT, anti-PPARg (DBD mutation: PPARg1 K132A/R137A, NR concentration 270 nM)
Outline: as §1

[15] = system: PPARg homodimer (NR concentration 180 nM)
Outline: as §1

[16] = system: PXR:RXRa (NR concentration 270 nM, RXRa partner concentration 90 nM)
Outline: as §1

[17] = system: PXR homodimer (NR concentration 270 nM)
Outline: as §1

[18] = system: RARa:RXR (NR concentration 270 nM, RXRa partner concentration 90 nM)
Outline: as §1

[19] = system: RARa homodimer (NR concentration 270 nM)
Outline: as §1

[20] = system: RARb:RXRa (NR concentration 270 nM, RXRa partner concentration 90 nM)
Outline: as §1

Row | Sequence | PBM binding z-score [1] | PBM binding z-score [2] | PBM binding z-score [3] | PBM binding z-score [4] | PBM binding z-score [5] | PBM binding z-score [6] | PBM binding z-score [7] | PBM binding z-score [8] | PBM binding z-score [9] | PBM binding z-score [10] | PBM binding z-score [11] | PBM binding z-score [12] | PBM binding z-score [13] | PBM binding z-score [14] | PBM binding z-score [15] | PBM binding z-score [16] | PBM binding z-score [17] | PBM binding z-score [18] | PBM binding z-score [19] | PBM binding z-score [20]
1 | CTCGAAAGGTCGTTCTCAGGTGAGTATACCAAAC | 5.6 | 4.19 | 1.08 | 3.68 | 1.37 | 4.56 | 1.99 | 3.08 | 0.949 | 2.29 | 0.679 | 1.61 | 0.926 | 0.753 | 2.11 | 3.62 | 0.471 | 4.19 | -0.0759 | 3.71
2 | TCTTGTAGCTCAAAGGTTAAGAAAGCCGAAGCCT | 0.766 | 1.08 | -0.349 | 1.32 | -0.747 | 3.36 | 4.77 | 6.09 | 4.64 | 6.1 | 1.21 | 1.99 | 0.0313 | -0.321 | 0.397 | 1.27 | -0.227 | 1.83 | -0.437 | 1.61
3 | CCTACTGGGCCATCGGGTCATTGATATCAACGTT | 1.37 | 1.03 | -0.0763 | 1.51 | -0.423 | 3.29 | 3.03 | 4.12 | 1.34 | 3.22 | 3.69 | 5 | 0.365 | -0.0654 | 1.81 | 1.9 | -0.0623 | 2.47 | -0.279 | 1.9
4 | ATTTCTAGGTAAAGTTCAGTGAAAGATCGATAGA | 1.69 | 2.17 | 1.41 | 1.4 | 1.27 | 2.82 | 3.19 | 4.21 | 2.41 | 4.03 | 4.75 | 4.3 | 2.07 | 2.14 | 2.58 | 2.41 | 2.25 | 1.36 | 2.45 | 2.95
5 | AATACAGGGTCATTGTAGGCCAGAGTACGCACAG | 7.11 | 6.93 | 3.2 | 5.09 | 1.47 | 5.93 | 6.15 | 5.54 | 2.4 | 4.29 | 2.56 | 4.77 | 1.99 | 0.86 | 2.91 | 4.83 | 0.912 | 4.54 | 0.607 | 4.19
6 | ATCGCTAGGTAACAAGTTCAGTGAAAGAGAGGAC | -0.045 | 0.0443 | -0.0365 | -0.0294 | -0.328 | 0.506 | 0.393 | 0.468 | -0.139 | 0.219 | -0.0634 | 0.674 | 0.226 | 0.479 | 0.192 | 1.13 | 1.05 | 0.46 | -0.284 | 1.38
7 | ACTATTAGTTGAGACAAGGGCAACCGATAGGTTG | 0.264 | -0.00254 | -0.143 | -0.136 | 0.202 | 0.0106 | 0.795 | 0.412 | 0.214 | 0.411 | -0.102 | 0.38 | 0.684 | 0.362 | 1.21 | 0.594 | 0.47 | 0.553 | 0.821 | 1.17
8 | TAGCCTAGGTCATTCAGGGGCCAGTCTAGAAAGC | 4.72 | 3.65 | 0.514 | 2.84 | 0.819 | 3.29 | 1.75 | 2.25 | -0.0756 | 1.15 | 1.37 | 2.68 | 0.235 | 0.0209 | 2 | 2.58 | -0.494 | 3.47 | -0.518 | 3.75
9 | AGAACGAGGGCAATGAGTTGATAACACGGGTGGC | 0.198 | 0.102 | -0.716 | -0.182 | -0.584 | 1.28 | 1.84 | 0.983 | 0.0129 | 0.611 | 2.99 | 2.45 | -0.222 | 0.293 | -0.128 | 1.53 | 4.8 | 0.19 | -0.633 | 2.05
10 | ATATGTAGGTTAGCCGGGGTCATTCAGACTAGGC | 5.13 | 5.67 | 3.14 | 4.72 | 0.687 | 5.6 | 6.59 | 5.96 | 3.47 | 5.29 | 7.11 | 6.89 | 1.14 | 1.79 | 2.77 | 6.72 | 4.32 | 6.2 | 0.664 | 3.31
11 | ACTCGGAGGACAAAGGTCAAAGCTACGCCAGTGA | 6.13 | 5.86 | 4.17 | 5.35 | 1.64 | 6.23 | 8.63 | 7.42 | 6.79 | 8.13 | 1.44 | 4.45 | -0.163 | -0.288 | 3.24 | 5.4 | 0.776 | 6.35 | 0.304 | 5.24
12 | AATACAGGGTCACTACGCCAGAGTAGGTACGAAT | 6.43 | 4.99 | 1.13 | 4.16 | 1.17 | 5.41 | 6.19 | 5.01 | 2.58 | 3.89 | 2.98 | 4.51 | 2.04 | 1.71 | 2.16 | 3.28 | 0.564 | 4.53 | 1.63 | 4.17
13 | CAAACTAGTTCACCGGAAGGTCAAAGTCCGCATG | 4.43 | 4.89 | 4.71 | 4.6 | 1.66 | 4.24 | 1.87 | 2.85 | 0.587 | 1.95 | 2.4 | 2.7 | 0.634 | 0.566 | 3.3 | 5.22 | 3 | 5.72 | 1.73 | 4.36
14 | CCGACTGCGGCATAAGGTTACCATAAGCCAGCCC | 0.434 | 1.84 | -0.038 | 0.877 | -0.74 | 0.702 | 0.575 | 0.243 | -0.468 | -0.29 | -0.303 | -0.677 | -0.568 | -0.753 | 0.108 | 0.121 | -0.316 | 0.892 | 0.0382 | 0.791
